Screening results: PubChem, National Center for Advancing Translational Sciences (NCATS)
HTT ATP protect: qHTS Multiplex Assay to Identify Dual Action Probes in a Cell Model of Huntington: Cytoprotection (ATP); PC12 HTT-Q103 induced, cytoprotection, ATP luminescence, 40 h; Potency, µM (titrated, usually from 56.4 µM), without a hit: cytoprotection (ATP increase), actives largely listed as activators; hit rate 0.14% among 230,000; further: potency means the concentration at half of the fitted maximal effect; % of control where 0% means no effect; nearly all actives have a fitted effect of over 45% in size
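Cells were plated at 1500 per well in phenol red-free DMEM with 5% equine and 5% calf serum. Tebufenozide (100 nM final) and compounds were added, then ATPlite reagent, and luminescence was read.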
PNC inhibitor: High Content Assay for Compounds that inhibit the Assembly of the Perinucleolar Compartment | PC3M PTB-GFP, PNC prevalence imaging, 16 h; active compounds read low | activity change (PNC), negative = inhibition, % at 10 µM | hit rate 3.1% among 140,000;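 active means readout at or below -70, meaning at least 70% loss of cells showing the perinucleolar compartment, a nuclear body marking cancer cells; inconclusive means readout between -30 and a set limit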;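 further: plate controls were DMSO wells for no effect and camptothecin positive control wells for full effect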
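Read-out is percentage of cells bearing a perinucleolar compartment, from automated 20x imaging of fixed, Hoechst-stained PC3M PTB-GFP cells. Cells were seeded 4 h, then exposed 16 h to compound (23 nl of library stock) in duplicate plates.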
HTT aggregate: qHTS Multiplex Assay to Identify Dual Action Probes in a Cell Model of Huntington: Aggregate Formation (GFP); PC12 HttQ103-GFP aggregates, Acumen cytometry, 40 h; Potency, µM (series often up to 46.1 µM), inactives show top-dose activity change, negative = inhibition, actives largely listed as inhibitors; hit rate 1.1% among 220,000; further: potency means the concentration at half of the fitted maximal effect; on the % scale 0 is the no-effect control and ±100 the full control effect; nearly all actives have a fitted effect of over 60% in size
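Inducible Q103 Huntingtin exon 1–GFP PC12 line, 1500 cells/well in phenol red free DMEM with 5% equine and 5% calf serum. Tebufenozide 100 nM induced expression; compounds titrated; aggregates quantified by cytometry.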
* = called active by the depositor; ? = inconclusive; . = no result given; [ ] = remark or other dose. The full list was thinned out, with hits kept by preference. Unless noted, the call rests on the fitted dose curve; in most records, active means well fitted curve in the direction sought with a large enough effect; inconclusive means small, poorly fitted or top-dose-only effect, or another doubt; inactive means no such curve, though single readings can be large; an effect the other way counts as inactive or inconclusive.

SMILES	HTT ATP protect	PNC inhibitor	HTT aggregate
CCN(CC)S(=O)(=O)c1ccc(Oc2ccccc2OC)cc1	17%[10 µM]	.	-10%[9.22 µM]
CC(On1nnc2ccccc21)C(=O)N1CCN(Cc2ccccc2)CC1 (configuration not stated)	0.71µM*	.	?
CCC/C(O)=C1\C(=O)CC(C)(C)CC1=Nc1ccc(OC)cc1OC	-76%[10 µM]	-139*	10%
CCOC(=O)c1[nH]c2ccccc2c1NC(=O)CCN1CC(C)OC(C)C1 (configuration not stated)	-16%	25	13%
CCN(Cc1ccccc1)C(=O)CCc1nc(-c2ccc(C)cc2)no1	-9%	-4	-1%
COc1ccc(Oc2nc3c(c(=O)n(C)c(=O)n3C)n2Cc2cccc(OC)c2)cc1	-6%	-6	-8%
N/C(=N\O)c1ccc(NC(=O)c2cccs2)cc1	-27%	-17	-8%
CCN(CC)S(=O)(=O)c1cccc(C(=O)N[C@H](C(=O)OCC(=O)Nc2ccccc2)C(C)C)c1	-1%	-15	11%
CCN(CC)S(=O)(=O)c1cccc(C(=O)N[C@@H](C)c2nc3ccccc3[nH]2)c1	-10%[10 µM]	.	19%
O=C(Nc1ccccc1N1CCN(C(=O)c2ccc(Cl)cc2)CC1)c1cc2ccccc2o1	-10%	?	-28%
O=C(Nc1ccc(O)cc1)c1cc2ccccc2c(=O)s1	-20%[10 µM]	.	-28%[9.22 µM]
CC(c1nnnn1C1CCCCC1)N(Cc1ccccc1)Cc1cccnc1 (configuration not stated)	-14%[10 µM]	-100*	?
N/C(CN1CCCC1=O)=N\OC(=O)c1ccccc1Cl	14%[10 µM]	-87*	3%
COc1ccc(-c2noc(CSc3nnc(Cc4ccccc4)n3-c3ccc(Cl)cc3)n2)cc1	-88%	-15	?
O=C(c1ccccc1)N1CCN(CC(O)COC2CCCCC2)CC1 (configuration not stated)	13%[10 µM]	?	5%
CCOC(=O)c1sc(/N=C/N(C)C)nc1C	-14%[0.074 µM]	30	3%
O=C(Nc1ccccc1)c1ccc(NCCN2CCOCC2)c(S(=O)(=O)N2CCOCC2)c1	-6%	16	-14%
N#C/C(=C(/O)COC(=O)c1cccnc1Cl)c1nc2ccccc2[nH]1	-8%	.	7%
CC(=O)O[C@H]1C2OC(=O)C(C)=C2[C@@H]2OC(=O)[C@]3(CCC4OC41C)OC23 (some centres not stated)	.	-119*	25%
CN(C(=O)COC(=O)c1cc(NS(=O)(=O)c2cc([N+](=O)[O-])ccc2Cl)ccc1O)C1CCCCC1	-8%[10 µM]	-95*	-8%
COc1ccc(Nc2nc(N)nc(CSc3nnc(N)s3)n2)cc1	-24%[10 µM]	-96*	11%
Cc1ccc(-c2c(C)c(-c3ccc(F)cc3)nc(N)c2C#N)o1	-29%[0.074 µM]	49	3%
O=C(c1ccc(CSc2nc3ccncc3[nH]2)cc1)N1CCN(c2cccc(Cl)c2)CC1	.	2	?
CC1CCN(CCCNC(=O)C2CCC(=O)N2C2CCCC2)CC1 (configuration not stated)	2%	54	-8%
CC(C)(C)Nc1nc(OCC(F)(F)F)nc(OCC(F)(F)F)n1	-35%[10 µM]	-107*	-4%
SMILES	HTT ATP protect	PNC inhibitor	HTT aggregate
O=S(=O)(Nc1nc2ccccc2nc1NCc1ccco1)c1ccccc1	15%[0.074 µM]	25	9%
COc1ccc(-c2nc3c(c4c2CC(C)OC4)CN(CCC(C)C)CC3)cc1 (configuration not stated)	-14%[10 µM]	.	.
O=c1ccc2cc(S(=O)(=O)N3CCN(c4cc(Cl)ccc4Cl)CC3)ccc2o1	10%[10 µM]	-9	-11%
N=C(N)SCCN1CCCCC1	16%[10 µM]	.	.
O=C(c1cc(NC(=O)C23CC4CC(CC(C4)C2)C3)cc(NC(=O)C23CC4CC(CC(C4)C2)C3)c1)N1CCCCC1	9%[10 µM]	-97*	?
COc1ccc(-c2cc(C(=O)NNC3=NCCC3)c3c(C)nn(-c4ccccc4)c3n2)cc1	-32%	.	-5%
COc1ccc(/C=C(\NC(=O)c2ccccc2)C(=O)NC2CCS(=O)(=O)C2)cc1 (configuration not stated)	10%[10 µM]	.	18%[9.22 µM]
Cc1cc(NC(=O)c2c(Cl)cnn2C)no1	-11%	?	-5%
Cc1ccc(-n2c(=O)c3sccc3n(Cc3cc(=O)n4cc(Cl)ccc4n3)c2=O)cc1F	-33%[10 µM]	-83*	-10%
Cc1c([N+](=O)[O-])cc(C(=O)NCc2ccc(F)cc2)cc1[N+](=O)[O-]	-30%	.	19%
Cc1cc(C=O)c(C)n1-c1ccc(Oc2ccc([N+](=O)[O-])cn2)cc1	.	-118*	22µM*
Cc1cccc(NC(=O)NC(C)C(c2cccs2)N2CCOCC2)c1 (configuration not stated)	0%[10 µM]	-21	-14%
CCOc1ccc(NC(=O)Nc2ccc3nsnc3c2)cc1	-20%	.	-21%
CC(C)C(=O)NC(=S)Nc1ccccc1C(=O)NC1CCCCC1	.	-114*	-3%
COc1ccc(S(=O)(=O)N(C)CC(=O)Nc2ccccc2C(F)(F)F)cc1OC	5%[0.074 µM]	-20	3%
Cc1ccc(-n2c(N)c(C(=O)N3CCOCC3)sc2=S)cc1	-17%[0.074 µM]	-126*	?
O=C(NCC(c1cccs1)N1CCOCC1)c1cccc([N+](=O)[O-])c1 (configuration not stated)	-20%[10 µM]	-1	15%
